Assay outcomes as filed in PubChem.
HepG2 viability = counter-screen for TGF-b inhibitors: cytotoxicity in HepG2 cells; HepG2 CAGA-GFP viability, ATP luminescence, 18 h; Potency, µM (highest dose often 46.1 µM), without a hit: at the top dose activity change, negative = cytotoxicity, actives largely listed as cytotoxic; hit rate 0.76% among 410,000; AID 588856
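CellTiter-Glo luminescence gave cytotoxicity after 18 hours at 37 degrees C. The cells were HepG2 CAGA-GFP in 1% FBS DMEM, stimulated with 500 pg/mL TGF-beta after compound addition. %Activity was normalised to no-cell wells (complete cell-killing) and DMSO (no toxicity), and curves were fitted and classified.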
ATXN2 expr inh = reduces ATXN2 reporter expression in HEK-293 cells; HEK-293 ATXN2-luciferase reporter, luminescence, 24 h; Potency, µM (doses to about 57 µM), for inactives: at the highest dose activity change, negative = inhibition, usual class: inhibitors; hit rate 0.72% among 360,000; AID 1745845; note: % is set by controls: 0 for no effect and ±100 for the full control effect; nearly all actives have a fitted effect of over 55% in size
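qHTS (up to 57 uM final) was run with 24 h compound exposure of reporter cells at 37 °C. Each well was multiplexed: SteadyGlo luminescence measured ATXN2-luciferase expression after a fluorogenic Gly-Phe-AFC viability readout (25 uM final).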
TGFb inhibitor = TGF-b pathway inhibition | Potency, µM (highest dose often 46.1 µM), inactives show at the top dose activity, negative = inhibition, usual class: inhibitors | hit rate 1.2% among 410,000 | AID 588855 | HepG2 CAGA-GFP TGF-b/SMAD3 reporter, GFP fluorescence, 18 h; TGF-beta stimulated, 500 pg/mL final; note: % is set by controls: 0 for no effect and ±100 for the full control effect; nearly all actives have a fitted effect of over 65% in size
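Smad-responsive CAGA-GFP expression was quantified in HEPG2 cells exposed to compounds and 500 pg/mL final TGF-beta for 18 h at 37 degrees C; unstimulated wells defined full inhibition.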
Apoferritin bind = binds horse apoferritin like a general anesthetic; hit rate 0.074% among 350,000; apoferritin/1-aminoanthracene competitive binding, fluorescence; Potency, µM (series often up to 77.5 µM), for the others: top-dose activity change, negative = displacement, usual class: inhibitors; note: % is set by controls: 0 for no effect and ±100 for the full control effect; nearly all actives have a fitted effect of over 20% in size
Target sequence (P02791 2-175 limits assumed): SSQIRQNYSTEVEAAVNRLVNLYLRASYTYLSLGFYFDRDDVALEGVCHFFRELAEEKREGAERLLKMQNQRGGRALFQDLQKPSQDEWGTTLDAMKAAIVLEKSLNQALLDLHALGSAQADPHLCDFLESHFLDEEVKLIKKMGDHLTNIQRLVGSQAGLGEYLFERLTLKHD
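Apoferritin-based anesthetic binding model; compound displacement of fluorescent 1-AMA measured as endpoint fluorescence after 10 minutes at room temperature, scaled to free-ligand and complex controls.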
ATXN viability = cell viability loss in ATXN counter-screen; S2 cells (HEK-293 line with an ATXN2-luciferase reporter) viability, CellTiter-Fluor protease fluorescence, 24 h; hit rate 0.49% among 400,000; Potency, µM (series often up to 56.7 µM), hits mostly cytotoxic; AID 651635; note: nearly all actives have a fitted effect of over 40% in size
Active calls of the source: *; i = inactive; ? = inconclusive; . = no result shown; ! = not active in a repeat; [ ] = another dose, or the depositor's remark. Sampled rows, rich in hits. Any-hit rate of the full collection: about 2.4%. Calls come from the whole dose curve; as a rule, active = well fitted curve in the direction sought with a large enough effect; inconclusive = small, poorly fitted or top-dose-only effect, or another doubt; inactive = no such curve, though single readings can be large; an effect the other way counts as inactive or inconclusive. Potency is the fitted concentration of half-maximal effect.

SMILES | HepG2 viability | ATXN2 expr inh | TGFb inhibitor | Apoferritin bind | ATXN viability
CC(C)OCc1cc(CN2CCN(c3ccccc3)CC2)c(O)c2ncccc12 | -36% | 1.3µM* | 2.2µM* | -19% | ?
C[C@H](c1ccccc1)N1C[C@H](COCc2ccccc2)Oc2cc(N3CC[C@H](N(C)C)C3)ccc2S1(=O)=O | . | ? | . | . | 16µM*
CC(C)(OCc1nn(Cc2ccccc2)c2ccccc12)C(=O)O | . | -2% | . | . | .
CN1CCC(Nc2ncc3ncnc(Nc4ccc(F)c(Cl)c4)c3n2)CC1 | . | 28µM* | . | -3% | ?
CCOc1ccc(N=C(C)Nc2ccc(OCC)cc2)cc1 | . | . | . | . | i
O=C(N/N=C1/C[C@@H](O)[C@@H](O)[C@@H]2[C@@H]3C(=O)N(C[C@@H]4CCCO4)C(=O)[C@H]3CC[C@H]12)OCc1ccccc1 | . | . | . | 7%[15.3 µM] | .
CCN(CC)CCNC(=O)CSc1c2c(nc3cc(Cl)ccc13)CCCC2 | -79% | . | 18µM* | -11% | .
CCCCCCN1C[C@@H](n2cc(-c3ccc(F)cc3)nn2)[C@H](O)C[C@@H]1c1ccc(Cl)cc1 | -112% | ? | ? | . | 18µM*
C=CCN=c1scc(-c2ccc3c(c2)NC(=O)CO3)n1/N=C(\C)c1ccccn1 | -42% | ? | 11µM* | -16% | i
CC(C)(C)C(C(=O)Oc1ccccc1)c1ccccc1 (stereo not given) | -1% | -14% | -10% | . | i
Cn1ccc(C(=O)NCC2CCC3(CCN(Cc4cc(F)cc(F)c4)CC3)O2)n1 (stereo not given) | . | . | . | . | i
CC(=O)NC(c1cc(Cl)c2cccnc2c1O)C1CC1 (stereo not given) | -60% | 8.9µM* | 1.6µM* | . | 3.2µM*
COC(=O)[C@@H]1CCCN1Cc1ccc2c(c1)CN(Cc1ccc3c(c1)CCO3)CCO2 | . | . | . | . | i
CCC(=O)N1CCN(c2cc(N3CCN(C)CC3)c(F)cc2[N+](=O)[O-])CC1 | -2% | -7% | -4% | -1% | i
CCC(CC)C1C(C#N)=C(N)Oc2n[nH]c(-c3ccccc3)c21 (stereo not given) | 8.9µM* | ? | ? | -16% | i
C#CC(c1ccccc1)(c1ccccc1)n1ccnc1 | -17% | . | -5% | . | i
COc1ccc(C(=O)Nc2ncnc3nc[nH]c23)cc1 | 5% | . | -4% | . | .
CS(=O)(=O)c1ncc(Cl)c(C(=O)N2CCN(c3cccc(Cl)c3)CC2)n1 | 3.5µM* | . | 2.8µM* | ? | .
COc1ccc(C2/C=C\CN(C(=O)C3CC3)C(C)C(=O)N2Cc2ccc(F)cc2)cc1 (stereo not given) | -3% | . | ? | -20% | .
CC(C)(C)n1ncc2c(=O)n(Cc3ccc([S+](=O)([O-])N4CCOCC4)cc3)cnc21 | -15% | . | 0% | . | .
CN1C(=O)C2(NCCc3c2[nH]c2ccccc32)c2ccccc21 (stereo not given) | 15% | 3% | ? | -6% | i
Cc1ccc2sc(N(Cc3cccnc3)C(=O)CCS(=O)(=O)c3ccccc3)nc2c1C | -40% | . | 0% | 55% | .
Nc1nc(-c2nn(Cc3ccccc3F)c3ncccc23)nc(N)c1N1CCOCC1 | . | -11% | . | . | .
O=c1[nH]c(N/N=C\c2ccc3c(c2)OCO3)nc2ccccc12 | -21% | 12% | 0% | 7% | i
CC(=O)c1c(C)oc2ccc(N(C(C)=O)S(=O)(=O)c3ccc(Br)cc3)cc12 | -29% | -20% | ? | . | i
SMILES | HepG2 viability | ATXN2 expr inh | TGFb inhibitor | Apoferritin bind | ATXN viability
CSc1nnc(NC(=O)c2nc(S(=O)(=O)Cc3ccccc3F)ncc2Cl)s1 | -60% | -20% | ? | -14% | ?
O=C(/C=C/c1cccnc1)c1ccc(NC(=O)c2cccc(Br)c2)cc1 | -13% | -24% | 7% | -8% | i
CC(=O)c1ccccc1C(=O)NCC1Cc2cccc(-c3cccnc3)c2O1 (stereo not given) | . | . | . | . | i
CC(C)C[C@@H](C(=O)N[C@H](C(=O)OC1CCCC1)c1ccccc1)[C@H](O)C(=O)NO | . | 22µM* | . | . | .
O=C(NC(c1ccc(Cl)cc1)c1c(O)ccc2ccccc12)c1ccccc1 (stereo not given) | 18µM* | 13% | 11µM* | 2% | i
COc1ccc(C(=O)c2ccc(Cl)cc2)c2ccccc12 | -8% | -8% | -13% | -8% | i
O=C(Nc1cccc(Nc2ccccc2)c1)c1cnn2c1NC(=C1CC1)C=C2C(F)F | -13% | . | 10% | . | .
NC(Cc1ccc(C(F)(F)F)cc1)c1csc(NC(=O)NCCc2ccccc2)n1 (stereo not given) | 11µM* | ? | 14µM* | . | ?
CN(C)CCCNC(=S)NCC(c1ccc(Cl)cc1Cl)c1c[nH]c2ccccc12 (stereo not given) | -159% | 25µM* | ? | 4% | ?
CCc1cccc2c(C(O)c3c[nH]c4ccccc34)c[nH]c12 (stereo not given) | -80% | . | ? | . | .
COc1ccc(OC)c(-c2nnc3ccc(-c4ccc(OC)c(O[C@@H]5CCOC5)c4)nn23)c1 | . | 27µM* | . | . | .
COc1ccc(CNC(=S)Nc2cccc(F)c2)cc1 | -1% | -6% | -24% | -2% | ?
O=C(OCC(COC(=O)c1cccnc1)(COC(=O)c1cccnc1)COC(=O)c1cccnc1)c1cccnc1 | . | -5% | . | . | i
CCCOc1ccc(C(=O)CCNC(Cc2c[nH]c3ccccc23)C(=O)O)cc1 (stereo not given) | -8% | . | 3% | -4% | i
O=C(CNC(=O)c1ccccc1Cl)N/N=C/c1ccc([N+](=O)[O-])s1 | 10µM* | -30%[11.3 µM] | 13µM* | ? | i
OC1C(Br)=Cc2ccccc21 (stereo not given) | -12% | . | 6% | . | .
O=C(Cn1c(SCCOc2ccccc2)nc2ccccc21)N1CCOCC1 | 2% | 10% | -2% | 2% | i
CCCCCOc1ccccc1/C(=C\SC)n1ccnc1 | . | -13% | . | . | i
Cc1ccc2nc(SCC(=O)N3CCOCC3)[nH]c2c1 | 5% | 5% | ? | 3% | i
CCCOc1cccc(C(=O)Nc2cc(-c3nc4ccccc4[nH]3)ccc2C)c1 | -29% | ? | ? | 4% | 20µM*
O=C(CCOc1ccccc1)N(Cc1cccnc1)c1nc2c(Cl)cccc2s1 | 13µM* | . | ? | -1% | .
Cc1nc(NC(=O)/C=C/c2ccccc2)n[nH]1 | 16% | 4%[11.3 µM] | 13µM* | -3% | i
Cc1ccc(C)c(N2CCN(C(=O)c3ccccc3Br)CC2)c1 | -39% | 3% | -15% | -5% | i
CC(C)C(=O)SCCCCCCC(=O)Nc1nc(-c2ccccc2)cs1 | . | . | . | -11% | .
